Out of some 420,000 compounds screened, about 64,000 (15%) were called active. Roughly 27% stayed inconclusive and do not appear here. The list is a sample of the results. A number with no mark means an inactive call. Calls follow the shape of the dose curve; as a rule, active = well fitted inhibition curve with a large enough effect; inconclusive = small, poorly fitted or top-dose-only effect; inactive = flat fitted curve, though single readings scatter.
Test: qHTS for Inhibitors of human tyrosyl-DNA phosphodiesterase 1 (TDP1): qHTS in cells in absence of CPT; also: nearly all actives have a fitted effect of over 55% in size
Settings: DT40 Tdp1-/- hTDP1 cells, no CPT, ATP luminescence, 48 h; activity change, negative = growth inhibition: at 46.2 µM (top of the series)
Procedure, shortened: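 Compound effects on proliferation are scored in DT40 Tdp1-/-;hTDP1 cells in the absence of CPT. ATP levels (CellTiter-Glo luminescence) are recorded after a ≥48 hr, 37 °C incubation.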
% is scaled to controls: 0 for no effect and ±100 for the full control effect; potency is read from the fitted curve at half-maximal effect.

| Structure (SMILES) | Potency | activity change, negative = growth inhibition |
| --- | --- | --- |
| COc1ccc(CCNC(=O)CSCc2ccc(Br)cc2)cc1OC |  | -20.4% |
| COC(=O)C1=NNC2(c3ccc(C)cc3)C(=O)N(c3cccc(C)c3C)C(=O)C12 (centres undefined) |  | 0.864% |
| CC(=O)c1cc(C#N)c(N2CC(C)OC(C)C2)nc1C (centres undefined) |  | 15.6% |
| COc1ccc(/C=N/n2c(C)cc(C)cc2=O)cc1 |  | -9.69% |
| O=C1/C(=C\c2ccc([N+](=O)[O-])cc2)CS(=O)(=O)C/C1=C/c1ccc([N+](=O)[O-])cc1 | 0.0231 µM (active) |  |
| Cc1nnc(NC(=O)CSc2nccn2-c2cccc(C)c2C)s1 | 3.26 µM (active) |  |
| Cc1cc(OC(C)C(=O)NC2CC(C)(C)NC(C)(C)C2)c2c(C)cc(=O)oc2c1 (centres undefined) |  | 3.08% |
| Cc1c(C)n(Cc2ccc(Cl)cc2)c2ccc(C(=O)NCCCN3CCOCC3)cc12 | 18.4 µM (active) |  |
| COc1cc2[nH]c(O)c(C=O)c2cc1OC |  | -9.43% |
| C(=N\N1CCN(c2ccccn2)CC1)/C1=C(N2CCOCC2)C(=C/c2ccccc2)/CC1 | 16.4 µM (active) |  |
| CCOC(=O)c1cccnc1NC(=O)c1ccncc1 |  | 7.91% |
| CSc1nc2ccc(NC(=O)c3c(F)cccc3F)cc2s1 |  | -1.17% |
| CC(C)c1nc(-c2ccccn2)no1 |  | -11.4% |
| COc1ccccc1N1CC(C(=O)Nc2ccc(S(=O)(=O)N3CCOCC3)cc2)CC1=O (centres undefined) |  | 11.5% |
| CC1(C(=O)Nc2cccc3c2CCCC3)CCN1C(=O)CCc1ccc(Cl)cc1Cl (centres undefined) | 23.1 µM (active) |  |
| COC(=O)c1ccccc1NC(=O)CN(Cc1ccccc1)S(C)(=O)=O |  | -23.5% |
| O=C(CN(CC1CCCO1)C(=O)CNS(=O)(=O)c1ccccc1)NCc1ccccc1 (centres undefined) |  | -29.5% |
| Cc1ccc(NC(=S)N/N=C2/CCCc3c(C)cc(C)cc32)cc1 |  | -5.78% |
| O=C(C[C@H]1C[C@H](C(=O)N2CCOCC2)[C@@]2(CCC3CCCC3)c3[nH]c4ccc(Cl)cc4c3CCN2C1=O)NCc1ccco1 | 23.1 µM (active) |  |
| CCc1nnc(NC(=O)CSc2nnc(Cc3ccccc3)n2-c2ccc(OC)cc2)s1 |  | -0.0344% |
| Cc1ccc(C(=O)NC(C)c2ccccc2)cc1Br (centres undefined) |  | -22.9% |
| Cc1ccc(S(=O)(=O)N(C)C)cc1NC(=O)c1ccc(-n2cncn2)c([N+](=O)[O-])c1 |  | 2.95% |
| O=C(O)CN(Cc1ccco1)S(=O)(=O)c1ccc(F)cc1 |  | 2.93% |
| COc1cc(OC)cc(C(=O)OCC(=O)Nc2sccc2C(N)=O)c1 | 18.4 µM (active) |  |
| COc1ccc(C(C(=O)NC2CCCCC2)N(C(=O)CCl)c2ccccc2Cl)cc1 (centres undefined) | 14.6 µM (active) |  |
| Cc1ccc2nc(N3C(=O)C(O)=C(C(=O)c4ccco4)C3c3cccc(O)c3)sc2c1 (centres undefined) |  | 7.55% |
| COC(=O)c1ccc([C@@H](O)[C@H](C)C(=O)CC(=O)OC(C)(C)C)cc1 |  | -16.3% |

| Structure (SMILES) | Potency | activity change, negative = growth inhibition |
| --- | --- | --- |
| CCC(=O)N1CCc2cc(Br)c(S(=O)(=O)NCCN3CCCCC3CC)cc21 (centres undefined) |  | 6.25% |
| COCC1CCCN(Cc2ccc3c(c2)CN(C(=O)c2ccnn2C)CCO3)C1 (centres undefined) |  | -5.47% |
| CCC(C)c1ccc(NC(=S)N2CCCC2)cc1 (centres undefined) | 10.3 µM (active) |  |
| Nc1ncnc(Nc2cccc(Cl)c2Cl)n1 |  | 24.3% |
| CCCS(=O)(=O)c1ncc(Cl)c(C(=O)Nc2scc(-c3ccccc3)c2C(=O)OCC)n1 | 3.66 µM (active) |  |
| COc1ccc(C(CNC(=O)c2ccc(OCc3cscn3)cc2)N2CCCC2)cc1 (centres undefined) |  | -19.4% |
| O=C(NCCCN1CCCC1=O)C(=O)NCC1OCCN1S(=O)(=O)c1ccc(Br)cc1 (centres undefined) | 0.411 µM (active) |  |
| Cn1c(=O)c2c(SCC(=O)NCC3CCCO3)nc(-c3ccccc3F)nc2n(C)c1=O (centres undefined) |  | -26.5% |
| O=C(CNC(=O)c1cc2c(s1)CCC2)Nc1ccccc1Br |  | -25.6% |
| CC(C)C(=O)NCC(c1cccs1)S(=O)(=O)c1ccc(F)cc1 (centres undefined) |  | 11.1% |
| CC1CCC2(CC1)NC(=O)N(CC(=O)c1ccc3c(c1)OCO3)C2=O (centres undefined) |  | -1.18% |
| CC(=O)c1sc(NC(=O)CCN2C(=O)C3CC=CCC3C2=O)nc1-c1ccccc1 (centres undefined) |  | 0.639% |
| Cc1c(C)n2c(SCC(=O)NC3CCCC3)nnc2[nH]c1=O |  | -3.76% |
| CCc1ccc(OC(C)C(=O)Nc2ccc(S(=O)(=O)Nc3cc(C)on3)cc2)cc1 (centres undefined) |  | -3.93% |
| CCOC(=O)c1c(S(=O)(=O)NCC(=O)Nc2ccc(C)cc2)c(C)n(C)c1C |  | 8.47% |
| COC(=O)C1=C(c2ccccc2)c2ccccc2S(=O)(=O)N1CC(=O)Nc1ccccc1C(F)(F)F |  | -26.4% |
| Cc1c(Cl)c([N+](=O)[O-])nn1CC(=O)NCCCN1CCOCC1 |  | 0.962% |
| Cc1ccc(C)c(N2CCN(C(c3ccccc3)c3nnc(-c4ccccc4)o3)CC2)c1 (centres undefined) | 23.1 µM (active) |  |
| Cc1cc(C)cc(NC(=O)CN2C(=O)c3ccccc3C2=O)c1 |  | -10.3% |
| COc1cccc(OC)c1C(=O)N1CCN(Cc2cccnc2)CC1 |  | -17.6% |
| O=C(CN1C(=O)c2cccc3cccc(c23)C1=O)N1CCCCC1 |  | -23.4% |
| COc1cc([N+](=O)[O-])ccc1NC(=O)CN1CCCC1 |  | 1.19% |
| CCOC(=O)c1c(C(C#N)C#N)cc(C)nc1C |  | 6.14% |
| COC(=O)c1c(NC(=O)c2cc(=O)c3c(C)cc(C)cc3o2)sc2c1CCCC2 |  | 2.53% |
| CCC(c1nnnn1C1CCCC1)N(Cc1cccs1)Cc1cc2cccc(C)c2[nH]c1=O (centres undefined) | 18.4 µM (active) |  |
| O/N=C(\C[n+]1ccccc1)c1ccc(Br)cc1 |  | 9.42% |
| Cc1cccc(CSc2nc3c(c(=O)n2C)SCC3)c1 | 14.6 µM (active) |  |

From PubChem BioAssay AID686978 (National Center for Advancing Translational Sciences (NCATS), 2013)
